The campaign covered roughly 48,000 compounds. About 13,000 (27%) showed an effect of 50% or more. This is one part of the list.
What follows are molecules tested on Wolbachia pipientis (assay: Anti-Wolbachia Cell-Based Screen). Conditions: 5 µM.
Assay type: functional
Parameters: scale not given: in the data most compounds retested in dose-response had high values
For `CC(C)(C)C(O)CN1CCN(Cc2cccc(C#N)c2)CC1` (stereo not given), the “Percent Effect” value was -1.667%.
In the case of `COc1c(NC(=O)C(C)CCOc2ccccc2)c(C)nn1C` (stereo not given), the “Percent Effect” value is reported as -7.796%.
With `CNc1snc(C)c1C(=O)N1CCCC(n2ccnc2C(C)C)C1` (stereo not given) the “Percent Effect” value was 1.946%.
For `Cc1csc(Nc2nccnc2C2CCCN2CC(N)=O)n1` (stereo not given), the “Percent Effect” value was 113.4%.
For `Cc1csc([C@H]2C[C@@H]3CCN(C(=O)c4ccnnc4)C[C@H]3O2)n1`, the “Percent Effect” value was -2.379%.
With `CCC(C(=O)NC1(C(N)=O)CCCC1)n1cccn1` (stereo not given) the “Percent Effect” value was -7.452%.
For `CCC(=O)Nc1ccc2c(ccn2CCOC)c1`, the “Percent Effect” value was 8.893%.
With `O=C(Cc1ccsc1)N1C[C@H]2CCC[C@@]2(COCc2ccccn2)C1` the “Percent Effect” value was 101.3%.
For `CC(C)c1nc(C(=O)NCCn2ccnc2)nn1-c1cccc(F)c1`, the “Percent Effect” value was 0.4969%.
In the case of `Cc1ccnc(OC[C@@]23CCO[C@@H]2CCN(c2ncccn2)C3)n1.O=C(O)C(F)(F)F`, the “Percent Effect” value is reported as -11.59%.
With `Fc1cccc(N2CCOC3(CCCN(c4nncs4)C3)C2)c1` (stereo not given) the “Percent Effect” value was -6.078%.
With `O=C(N[C@H]1CN(C2CCOCC2)C[C@@H]1C1CC1)c1ccon1` the “Percent Effect” value was -9.557%.
`CCC(C)NC(=O)c1ccc(NC(=O)CCc2ccncc2)c(C)c1` (stereo not given) was tested, and the “Percent Effect” value was -8.958%.
In the case of `Cc1nc(C(C)NC(=O)COc2ccc(F)cc2)n[nH]1` (stereo not given), the “Percent Effect” value is reported as -12.19%.
For `O=C(NCc1cc[nH]n1)N1CCCC(N2CCCC2)C1` (stereo not given), the “Percent Effect” value was 111.7%.
In the case of `N#Cc1ncn(CCS(=O)(=O)c2ccccc2)n1`, the “Percent Effect” value is reported as 11.97%.
With `O=C(O)C(F)(F)F.O=C(O)C(F)(F)F.c1cnc(N2CCC3(CCN(CC4CC4)CC3)CC2)nc1` the “Percent Effect” value was -4.913%.
With `COc1ccc2c(ccn2CCC(=O)Nc2nc[nH]n2)c1` the “Percent Effect” value was 112.1%.
In the case of `CCC1CCCCCN1C(=O)c1coc(S(=O)(=O)N(C)C)c1` (stereo not given), the “Percent Effect” value is reported as 15.41%.
In the case of `Cc1nc(C2CCCN2CCOCC2CC2)no1` (stereo not given), the “Percent Effect” value is reported as 95.01%.
For `O=C(N[C@@H]1CN(c2ncccn2)[C@@H]2CCCO[C@@H]21)c1cscn1`, the “Percent Effect” value was -1.481%.
In the case of `CC(O)CN1CCC(CNCc2cccc(Br)c2)CC1` (stereo not given), the “Percent Effect” value is reported as 7.461%.
For `CS(=O)(=O)c1snnc1C1CCN(Cc2ccncc2)CC1`, the “Percent Effect” value was -7.486%.
For `CC(=O)N[C@@H]1CN(Cc2ccccc2-n2nc(C)cc2C)C[C@H]1C(C)C`, the “Percent Effect” value was 5.074%.
`Cc1ccc(C)c(CN2C[C@H]3CC[C@@H]2CN(C(=O)c2cccnc2)C3)c1` was tested, and the “Percent Effect” value was 3.177%.
With `OCC1(O)CCN(Cc2noc(-c3ccccc3)n2)CC1` the “Percent Effect” value was 112.4%.
For `CN(Cc1ccsc1)C(=O)CN1CCCC(Cn2cncn2)C1` (stereo not given), the “Percent Effect” value was 109.8%.
`CCc1noc(CN(C)Cc2cc(Br)ccc2OC)n1` was tested, and the “Percent Effect” value was 4.438%.
For `CCCNC(=O)c1cc2c(s1)CCN2c1ncccn1`, the “Percent Effect” value was 122.6%.
In the case of `CC(NC(=O)N1CCCN(Cc2cccs2)CC1)c1cccnc1` (stereo not given), the “Percent Effect” value is reported as -8.61%.
`Cc1nc(C2CCCN2CCc2ccccn2)no1` (stereo not given) was tested, and the “Percent Effect” value was 0.4664%.
For `CCS(=O)(=O)N1CCOC(CCCc2ccccc2)C1` (stereo not given), the “Percent Effect” value was -15.33%.
With `CC(C)Nc1nc2c(c(N(C)C)n1)CCN(Cc1nccn1C)CC2.O=C(O)C(F)(F)F` the “Percent Effect” value was -14.43%.
`CCOc1cc2c(cc1CCC(=O)O)CCC2` was tested, and the “Percent Effect” value was -9.267%.
For `CN1CCc2ccc(NCc3cscn3)cc2C1=O`, the “Percent Effect” value was 26.59%.
